Rows were chosen to be rich in hits. Some 12% of all compounds tested hit in one or more screens of this group.
Shiga inhibitor: A qHTS for Small Molecule Inhibitors of Shiga Toxin. Vero cells, Shiga toxin protein synthesis inhibition reporter. inhibition, % at 38.7 µM. 290,000 tested, 9.2% active. AID 2315, 2010; in the data active means inhibition mostly above about 28%, no sharp cut-off; inactive means mostly below about 43%
Cycloheximide cs: Cycloheximide Counterscreen for Small Molecule Inhibitors of Shiga Toxin; max response, %; 300,000 tested, 12% active; cell reporter, cycloheximide protein synthesis inhibition counterscreen; in the data active means max response mostly above about 13%, no sharp cut-off; inactive means mostly below about 14%; further: read at 38.3 µM for the half of the compounds with a filed dose
FMDV antiviral: High Throughput Screening for Foot and Mouth Disease Virus Antivirals | AID 1159524, 2015 | FMDV antiviral cell-based qHTS | Potency, µM (doses to about 57.9 µM), actives largely listed as inhibitors | 410,000 tested, 1.2% active; calls by dose curve; tested in HEK293T cells; further: read-out not given here; nearly all actives have a fitted effect of over 45% in size
Sm TGR block: qHTS Assay for the Inhibitors of Schistosoma Mansoni Peroxiredoxins; purified TGR, DTNB reduction, TNB absorbance 405 nm; Potency, µM (top dose mostly 114 µM), actives largely listed as inhibitors; 360,000 tested, 3% active; active means well fitted inhibition curve with a large enough effect; inconclusive means small, poorly fitted or top-dose-only effect; inactive means no such curve, though single readings can be large or run the other way; further: nearly all actives have a fitted effect of over 60% in size
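First, TGR (20 nM dispensed) and NADPH were mixed with compound. Second, a 15 min room-temperature incubation followed. Third, further NADPH and then DTNB were added to start the reaction. Finally, TNB absorbance was monitored kinetically.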
Hits are given with their value; . = inactive; ? = inconclusive; / = no result given; + = active, no number; ! = not active in a repeat.

SMILES | Shiga inhibitor | Cycloheximide cs | FMDV antiviral | Sm TGR block
Cc1nc2ccccc2c2oc(C(=O)N3CCC(N4CCCCC4)CC3)cc12 | . | . | . | .
O=C(Cn1cc2c(n1)CCCC2)N1CCCc2ccccc21 | 76.3 | 18.0 | . | .
Cc1cccc2cc(CN(CC3CCCO3)C(=O)c3ccccc3F)c(N(C)C)nc12 (stereo not given) | / | / | . | /
COc1ccc(NC2=CC(=O)CC(C)(C)C2)cc1 | . | . | . | .
O=C1C2C3C=CC(C3)C2C(=O)N1c1nc2ccccc2s1 (stereo not given) | . | . | . | .
O=C1C=CC2=C3c4cc(O)c(O)cc4C[C@]3(O)COC2=C1 | / | / | . | /
CC1CCCC(C)N1C(=O)CSc1nc2ccccc2s1 (stereo not given) | 126.2 | 34.8 | . | .
CN(Cc1ccccc1)C(=O)c1ccco1 | . | . | . | .
COc1cc(CN(C)CC(=O)c2[nH]c(C)c(C(C)=O)c2C)ccc1OC(F)F | . | . | ? | 22µM
CCN(CC)S(=O)(=O)c1ccc(-c2nnc(SCC(=O)N3c4ccccc4CC3C)n2CC)cc1 (stereo not given) | . | . | 20µM | .
CCOC(=O)Nc1ccc2c(c1)OCO2 | . | 45 | . | .
COc1ccccc1Oc1ccc2c(c1)C(=O)N(c1cccc(O)c1)C2=O | 38.4 | 27.8 | . | .
CC(C)c1cc(C(=O)N2CCCC(Nc3ccc(F)cc3)C2)n[nH]1 (stereo not given) | . | 19 | . | .
Cc1cc(CC(C)C)n(-c2nc3ccccc3c(=O)n2OCc2ccccc2)n1 | . | 31.0 | . | .
O=C(Nc1ncc(Cc2cccc([N+](=O)[O-])c2)s1)c1ccco1 | 101.7 | 29.5 | . | .
COC(=O)/C(=C1/Oc2cc(C)oc(=O)c2S1)C(F)(F)F | . | . | 28.2µM | .
COc1ccccc1Nc1c2c(nc3ccccc13)CCC2 | . | . | . | .
O=C(/C=C/c1ccco1)N(c1ccccn1)c1ccccn1 | . | . | . | 32µM
COC(=O)CCC(=O)OC1(C)C(=O)C2=COC(c3ccc(OC)cc3)=CC2=C(Br)C1=O (stereo not given) | . | . | . | 7.9µM
OCCN(CCO)c1nc(N2CCCCC2)c2nc(N(CCO)CCO)nc(N3CCCCC3)c2n1 | . | . | 32µM! | .
CC(=O)N1CCc2cc(Br)cc(S(=O)(=O)N3CCN(c4cccc(C(F)(F)F)c4)CC3)c21 | / | / | . | .
Cc1ccc(OCC(=O)NCCO)c(Br)c1 | . | 31 | . | .
S=C(NCc1cccs1)Nc1cc(Cl)cc(Cl)c1 | . | . | . | 11µM
CNC(=O)CSc1nc(SC)ns1 | . | . | . | .
O=C(NCCCO)c1cc2c(cn1)[nH]c1ccccc12 | . | 26.8 | . | .
SMILES | Shiga inhibitor | Cycloheximide cs | FMDV antiviral | Sm TGR block
Cc1ccccc1Cn1c(CN2CCC(C(=O)NCCc3ccccc3)CC2)cc2ccccc21 | / | / | . | .
COC(CNC(=O)C1CCCN1C(=O)OCc1ccccc1)OC (stereo not given) | . | . | . | .
CCc1ccc(C(=O)N/N=C/c2ccc(Cl)cc2Cl)nc1 | . | 18 | / | .
CC(Cc1cccs1)NC(=O)c1cccs1 (stereo not given) | 74 | 33 | . | .
Cc1ccc2c(c1N)C(=O)c1ccccc1C2=O | / | / | . | .
COc1ccc(-c2noc(CCC(=O)Nc3cc(Cl)c(OC)cc3OC)n2)cc1 | 45.8 | 41.3 | . | .
Nc1nc(NC(=O)c2ccccc2)nn1-c1ccccc1 | 36 | 13 | . | .
Cc1ccc(C(=O)NCCCc2ccccc2)c(C)c1 | 60.1 | 41.7 | . | /
O=C(/C=C/c1ccco1)NC1CCCC1 | . | . | . | 4.5µM
CC(=O)N1CC=C2C(C#N)=C(N)C(C#N)(C#N)C(C)C2C1 (stereo not given) | . | . | . | ?
Cc1cc(C)cc(Nc2nc3ccccc3nc2-n2nc(C)cc2C)c1 | / | / | . | .
Cc1cccc(-n2nc([N+](=O)[O-])c(=NCc3cccnc3)n2O)c1 | . | . | . | .
COc1ccc(N2CCN(c3oc(/C=C/c4ccccc4OC)nc3C#N)CC2)cc1 | / | / | . | .
COC(=O)C1C2C=CC3(CN(Cc4ccco4)C(=O)C13)O2 (stereo not given) | . | . | . | 28.2µM
CC(/C=C/c1ccccc1)=N\NC(=O)CCc1ccccc1 | . | . | . | .

Screens deposited in PubChem by National Center for Advancing Translational Sciences (NCATS).
